Targets with a hit are over-represented here; the source holds about 8,800 in all. About 0.5% of all pairs of compound and target were hits.
Tests used:
Test in all cases: log2 fold change, soluble protein after heating vs DMSO (PISA); higher = thermal stabilisation; K562 lysate, 10 uM; active = over 0.2 and 3.5 SD of the protein, either way, in both replicates (recomputed)
[1] = compound: NCC(=O)Nc1ccc(-n2nc(C(F)(F)F)cc2-c2ccc3c(ccc4ccccc43)c2)cc1
How it was run: (§1)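 Dounce homogenisation of K562 pellets in PBS pH 7.4 with 1 mM MgCl2 produced a crude extract, used at 1 mg/mL protein. Exposure to 10 μM compound lasted 30 min, and aliquots were then heated for 3 min across 48°C-58°C, pooled and brought to 0.5% NP-40 at 4°C. The supernatant after 21,000xg for 90 min was quantified by TMTpro 16plex LC-MS/MS with channel sums equalised. Duplicate values are given as log-two fold change in thermal stability relative to solvent controls.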

[2] = compound: O=C(CCCCCCC(=O)Nc1ccccc1)NO [vorinostat]
How it was run: as §1

[3] = compound: O=C(O)c1ccc2c(c1)nc(Nc1cccc(Cl)c1)c1ccncc12 [silmitasertib]
How it was run: as §1

[4] = compound: O=C1NC(=O)C(c2cnc3ccccn23)=C1c1cn2c3c(cc(F)cc13)CN(C(=O)N1CCCCC1)CC2
How it was run: as §1

[5] = compound: c1cn2cc(-c3ccc4cn[nH]c4c3)nc(Nc3ccc(N4CCOCC4)cc3)c2n1 [entospletinib]
How it was run: as §1

Measured: log2 fold change

TUBGCP3 (UniProt Q96CW5)
inactive: [1] -0.014 | [3] -0.014 | [4] 0.019 | [5] -0.003
active: [2] -0.459

TMPO (UniProt P42167)
inactive: [1] 0.021 | [2] 0.104 | [3] 0.012 | [4] -0.032 | [5] -0.031

TFPI (UniProt P10646)
Sequence of UniProt P10646 (P10646 whole entry, looked up): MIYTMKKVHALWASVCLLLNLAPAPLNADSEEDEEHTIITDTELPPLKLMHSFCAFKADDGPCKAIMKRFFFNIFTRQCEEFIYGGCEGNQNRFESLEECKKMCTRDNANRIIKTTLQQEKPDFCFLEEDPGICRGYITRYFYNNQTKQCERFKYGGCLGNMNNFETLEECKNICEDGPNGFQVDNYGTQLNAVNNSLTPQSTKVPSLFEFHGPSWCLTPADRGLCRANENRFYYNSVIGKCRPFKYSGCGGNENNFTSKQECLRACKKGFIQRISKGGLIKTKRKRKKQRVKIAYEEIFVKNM
inactive: [1] 0.067 | [2] 0.106 | [3] 0.01 | [4] -0.063 | [5] -0.057

TPX2 (UniProt Q9ULW0)
inactive: [1] 0.003 | [3] -0.04 | [4] 0.009 | [5] 0.015
active: [2] -0.498

TUBA1C (UniProt Q9BQE3)
active: [2] -0.256
inactive: [1] 0.019 | [3] 0.013 | [4] 0.006 | [5] -0.014

UGDH (UniProt O60701)
Sequence of UniProt O60701 (O60701 whole entry, looked up): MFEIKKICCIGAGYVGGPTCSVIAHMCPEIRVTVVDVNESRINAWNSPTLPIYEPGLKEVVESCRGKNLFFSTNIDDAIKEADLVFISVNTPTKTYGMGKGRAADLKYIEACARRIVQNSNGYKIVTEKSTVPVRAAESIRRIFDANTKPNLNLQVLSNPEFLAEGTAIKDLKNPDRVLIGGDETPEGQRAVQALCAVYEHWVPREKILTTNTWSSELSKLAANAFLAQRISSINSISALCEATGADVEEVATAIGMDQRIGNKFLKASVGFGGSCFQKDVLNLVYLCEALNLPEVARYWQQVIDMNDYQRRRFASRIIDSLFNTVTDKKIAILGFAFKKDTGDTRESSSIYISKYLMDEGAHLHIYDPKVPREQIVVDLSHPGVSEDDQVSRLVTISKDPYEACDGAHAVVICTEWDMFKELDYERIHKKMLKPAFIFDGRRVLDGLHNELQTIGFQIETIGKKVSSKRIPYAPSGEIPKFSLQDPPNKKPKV
inactive: [1] 0.039 | [2] -0.206 | [3] 0.001 | [4] 0.01 | [5] -0.01

TGFBRAP1 (UniProt Q8WUH2)
inactive: [1] -0.039 | [3] 0.051 | [4] -0.018 | [5] 0.024
active: [2] -0.433

TRIM25 (UniProt Q14258)
Sequence of UniProt Q14258 (Q14258 whole entry, looked up): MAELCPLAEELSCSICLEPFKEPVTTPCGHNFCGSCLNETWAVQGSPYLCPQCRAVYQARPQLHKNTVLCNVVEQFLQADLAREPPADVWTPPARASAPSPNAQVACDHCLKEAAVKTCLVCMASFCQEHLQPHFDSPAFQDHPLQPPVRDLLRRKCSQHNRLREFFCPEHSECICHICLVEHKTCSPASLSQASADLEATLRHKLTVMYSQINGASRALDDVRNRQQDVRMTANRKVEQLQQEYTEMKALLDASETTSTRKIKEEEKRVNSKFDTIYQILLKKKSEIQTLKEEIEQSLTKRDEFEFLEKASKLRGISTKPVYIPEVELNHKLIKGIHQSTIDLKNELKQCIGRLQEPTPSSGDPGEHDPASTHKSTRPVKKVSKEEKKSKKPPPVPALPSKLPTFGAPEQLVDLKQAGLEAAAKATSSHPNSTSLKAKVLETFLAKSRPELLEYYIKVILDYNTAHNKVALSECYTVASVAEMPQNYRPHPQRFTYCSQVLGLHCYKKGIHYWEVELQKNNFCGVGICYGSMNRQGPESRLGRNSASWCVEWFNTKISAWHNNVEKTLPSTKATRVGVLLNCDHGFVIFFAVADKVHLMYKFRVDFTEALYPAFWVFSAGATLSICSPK
inactive: [1] 0.013 | [3] -0.046 | [4] -0.018 | [5] 0.011
active: [2] -0.59

TRMT2A (UniProt Q8IZ69)
inactive: [1] -0.012 | [3] 0.034 | [4] -0.007 | [5] 0.002
active: [2] -0.366

TMEM97 (UniProt Q5BJF2)
inactive: [1] -0.016 | [2] 0.152 | [3] -0.039 | [4] 0.071 | [5] 0.004

TCAF2 (UniProt A6NFQ2)
Sequence of UniProt A6NFQ2 (A6NFQ2 whole entry, looked up): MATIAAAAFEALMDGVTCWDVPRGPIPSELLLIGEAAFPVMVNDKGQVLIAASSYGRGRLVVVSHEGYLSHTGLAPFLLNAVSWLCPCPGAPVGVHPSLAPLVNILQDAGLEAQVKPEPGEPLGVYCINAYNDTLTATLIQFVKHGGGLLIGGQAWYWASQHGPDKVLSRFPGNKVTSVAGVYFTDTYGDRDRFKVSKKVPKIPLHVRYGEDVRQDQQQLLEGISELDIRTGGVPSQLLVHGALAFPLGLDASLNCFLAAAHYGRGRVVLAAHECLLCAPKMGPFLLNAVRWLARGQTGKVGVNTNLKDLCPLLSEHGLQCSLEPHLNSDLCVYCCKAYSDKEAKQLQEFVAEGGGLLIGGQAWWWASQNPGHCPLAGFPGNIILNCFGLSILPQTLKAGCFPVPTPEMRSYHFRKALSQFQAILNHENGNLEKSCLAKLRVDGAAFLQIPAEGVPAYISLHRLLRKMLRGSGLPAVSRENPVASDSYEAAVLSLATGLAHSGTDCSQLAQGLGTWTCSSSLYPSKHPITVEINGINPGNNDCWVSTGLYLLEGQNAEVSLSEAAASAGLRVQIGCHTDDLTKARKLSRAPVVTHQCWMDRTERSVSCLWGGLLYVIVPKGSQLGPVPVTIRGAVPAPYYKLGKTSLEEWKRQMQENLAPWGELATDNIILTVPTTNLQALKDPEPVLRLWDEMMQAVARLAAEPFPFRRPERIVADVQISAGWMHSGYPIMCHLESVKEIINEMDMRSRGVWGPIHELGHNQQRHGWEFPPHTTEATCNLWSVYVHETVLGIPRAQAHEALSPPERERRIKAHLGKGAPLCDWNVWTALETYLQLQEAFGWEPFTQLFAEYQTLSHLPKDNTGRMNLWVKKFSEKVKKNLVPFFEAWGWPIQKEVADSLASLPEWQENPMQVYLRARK
active: [2] -0.27
inactive: [1] 0.019 | [3] 0 | [4] 0 | [5] -0.01

TROAP (UniProt Q12815)
inactive: [1] 0.003 | [3] 0.003 | [4] 0.014 | [5] -0.057
active: [2] -0.382

TPST2 (UniProt O60704)
inactive: [1] 0.045 | [2] 0.132 | [3] -0.03 | [4] -0.048 | [5] 0.016

TFCP2 (UniProt Q12800)
Sequence of UniProt Q12800 (Q12800 whole entry, looked up): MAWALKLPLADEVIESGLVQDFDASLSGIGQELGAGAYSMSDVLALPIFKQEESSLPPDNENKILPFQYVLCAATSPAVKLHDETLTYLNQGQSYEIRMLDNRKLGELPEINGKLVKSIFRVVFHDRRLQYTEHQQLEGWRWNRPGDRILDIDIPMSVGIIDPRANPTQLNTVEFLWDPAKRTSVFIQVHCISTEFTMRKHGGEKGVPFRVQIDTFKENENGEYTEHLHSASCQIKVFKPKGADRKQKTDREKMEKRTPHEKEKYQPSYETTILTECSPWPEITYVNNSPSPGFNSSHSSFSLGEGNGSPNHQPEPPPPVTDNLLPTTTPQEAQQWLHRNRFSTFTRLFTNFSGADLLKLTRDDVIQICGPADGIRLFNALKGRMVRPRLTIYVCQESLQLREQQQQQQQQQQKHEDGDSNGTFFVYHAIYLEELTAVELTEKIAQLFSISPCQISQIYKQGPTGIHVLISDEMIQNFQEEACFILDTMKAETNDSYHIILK
active: [2] -0.465
inactive: [1] -0.072 | [3] 0.045 | [4] 0.029 | [5] 0.051

TMEM87B (UniProt Q96K49)
inactive: [1] -0.024 | [2] 0.018 | [3] 0.026 | [4] -0.037 | [5] -0.097

TMEM164 (UniProt Q5U3C3)
Sequence of UniProt Q5U3C3 (Q5U3C3 whole entry, looked up): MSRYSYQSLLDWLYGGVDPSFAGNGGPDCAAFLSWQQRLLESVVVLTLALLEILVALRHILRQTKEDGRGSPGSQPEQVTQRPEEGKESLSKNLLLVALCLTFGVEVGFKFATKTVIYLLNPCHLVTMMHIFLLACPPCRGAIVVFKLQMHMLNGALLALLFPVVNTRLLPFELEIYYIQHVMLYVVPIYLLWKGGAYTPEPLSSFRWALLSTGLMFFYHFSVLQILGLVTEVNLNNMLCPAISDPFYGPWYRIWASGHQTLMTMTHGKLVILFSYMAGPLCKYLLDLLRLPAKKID
inactive: [1] 0.098 | [2] 0.463 | [3] -0.079 | [4] 0.274 | [5] 0.059

TXNIP (UniProt Q9H3M7)
Sequence of UniProt Q9H3M7 (Q9H3M7 whole entry, looked up): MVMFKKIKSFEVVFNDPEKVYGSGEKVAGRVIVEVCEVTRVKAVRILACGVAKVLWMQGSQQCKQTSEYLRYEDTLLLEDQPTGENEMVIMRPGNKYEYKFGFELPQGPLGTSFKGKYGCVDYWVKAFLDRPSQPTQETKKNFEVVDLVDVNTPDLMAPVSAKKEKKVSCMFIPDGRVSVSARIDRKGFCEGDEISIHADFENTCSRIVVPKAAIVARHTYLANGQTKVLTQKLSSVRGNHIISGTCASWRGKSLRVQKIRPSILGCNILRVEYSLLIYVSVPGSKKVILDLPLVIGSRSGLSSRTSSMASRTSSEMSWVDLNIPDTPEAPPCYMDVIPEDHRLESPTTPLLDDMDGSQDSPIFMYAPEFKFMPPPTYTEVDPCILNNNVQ
active: [2] -0.399
inactive: [1] -0.076 | [3] 0.04 | [4] -0.051 | [5] 0.024

TRAPPC12 (UniProt Q8WVT3)
active: [2] -0.258
inactive: [1] 0.032 | [3] 0.005 | [4] 0.043 | [5] -0.001

UBAP2L isoform 5 (UniProt Q14157)
inactive: [1] 0.013 | [2] 0.126 | [3] -0.037 | [4] -0.018 | [5] -0.042

TMPO (UniProt P42166)
active: [2] -0.569
inactive: [1] 0.037 | [3] -0.057 | [4] 0.009 | [5] -0.029

TELO2 (UniProt Q9Y4R8)
active: [2] -0.361
inactive: [1] 0.003 | [3] 0.117 | [4] 0.011 | [5] 0.011

TTMP isoform 3 (UniProt Q5BVD1)
inactive: [1] 0.253 | [2] 0.191 | [3] -0.074 | [4] 0.167 | [5] -0.032

TMEM14C (UniProt Q9P0S9)
inactive: [1] -0.032 | [2] -0.018 | [3] 0.013 | [4] 0.058 | [5] 0.091

TBC1D2B (UniProt Q9UPU7)
inactive: [1] -0.007 | [3] 0.049 | [4] -0.047 | [5] -0.061
active: [2] -0.249

UBL4A (UniProt P11441)
inactive: [1] -0.036 | [2] -0.016 | [3] 0.04 | [4] 0.007 | [5] -0.011

TRMT10A (UniProt Q8TBZ6)
inactive: [1] 0.032 | [2] 0.072 | [3] -0.058 | [4] -0.063 | [5] -0.012

TCF12 isoform 3 (UniProt Q99081)
inactive: [1] -0.016 | [3] -0.024 | [4] -0.004 | [5] 0.006
active: [2] -0.263

TUBB6 (UniProt K7ES63)
inactive: [1] -0.062 | [2] -0.414 | [3] 0.013 | [4] -0.164 | [5] -0.11

TJP1 isoform 2 (UniProt Q07157)
inactive: [1] 0.029 | [2] 0.041 | [3] -0.035 | [4] -0.023 | [5] -0.043

TTLL12 (UniProt Q14166)
active: [2] -0.426
inactive: [1] -0.021 | [3] 0.092 | [4] 0.02 | [5] 0.049

UBE2H (UniProt P62256)
Sequence of UniProt P62256 (P62256 whole entry, looked up): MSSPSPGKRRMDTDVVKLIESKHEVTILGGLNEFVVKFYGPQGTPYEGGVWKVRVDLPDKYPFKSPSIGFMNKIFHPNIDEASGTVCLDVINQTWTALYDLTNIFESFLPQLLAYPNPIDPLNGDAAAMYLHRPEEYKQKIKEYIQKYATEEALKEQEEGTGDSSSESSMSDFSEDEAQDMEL
inactive: [1] 0.023 | [2] 0.093 | [3] -0.003 | [4] -0.003 | [5] -0.012

TXNRD2 (UniProt Q9NNW7)
Sequence of UniProt Q9NNW7 (Q9NNW7 whole entry, looked up): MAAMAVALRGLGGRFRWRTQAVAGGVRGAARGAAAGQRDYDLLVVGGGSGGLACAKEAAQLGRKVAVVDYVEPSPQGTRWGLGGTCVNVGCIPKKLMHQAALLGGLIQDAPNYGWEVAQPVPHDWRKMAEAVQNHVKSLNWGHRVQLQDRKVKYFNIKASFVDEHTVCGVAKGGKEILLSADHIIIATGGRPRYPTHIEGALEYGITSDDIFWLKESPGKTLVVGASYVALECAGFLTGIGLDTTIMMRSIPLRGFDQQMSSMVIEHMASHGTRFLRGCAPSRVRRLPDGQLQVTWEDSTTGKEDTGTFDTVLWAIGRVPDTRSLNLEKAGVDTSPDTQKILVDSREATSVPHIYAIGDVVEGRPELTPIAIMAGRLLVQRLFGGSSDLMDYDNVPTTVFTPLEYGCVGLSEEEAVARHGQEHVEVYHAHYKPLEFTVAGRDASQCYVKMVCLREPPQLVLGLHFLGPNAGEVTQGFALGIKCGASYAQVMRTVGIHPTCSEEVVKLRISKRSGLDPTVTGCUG
inactive: [1] -0.016 | [2] 0.125 | [3] -0.025 | [4] 0.029 | [5] 0.023

UCHL5 (UniProt Q5LJA9)
inactive: [1] -0.017 | [3] 0.004 | [4] -0.086 | [5] -0.011
active: [2] -0.361

TFIP11 (UniProt Q9UBB9)
inactive: [1] -0.001 | [2] -0.06 | [3] 0.013 | [4] 0.001 | [5] 0.067

UBR4 (UniProt Q5T4S7)
inactive: [1] 0 | [2] -0.14 | [3] 0.027 | [4] -0.008 | [5] 0.009

TBC1D20 isoform 3 (UniProt Q96BZ9)
inactive: [1] -0.118 | [2] 0.088 | [3] -0.013 | [4] 0.058 | [5] 0.02

UFM1 (UniProt P61960)
inactive: [1] -0.247 | [2] 0.036 | [3] -0.074 | [4] -0.109 | [5] -0.011

THEMIS2 (UniProt Q5TEJ8)
Sequence of UniProt Q5TEJ8 (Q5TEJ8 whole entry, looked up): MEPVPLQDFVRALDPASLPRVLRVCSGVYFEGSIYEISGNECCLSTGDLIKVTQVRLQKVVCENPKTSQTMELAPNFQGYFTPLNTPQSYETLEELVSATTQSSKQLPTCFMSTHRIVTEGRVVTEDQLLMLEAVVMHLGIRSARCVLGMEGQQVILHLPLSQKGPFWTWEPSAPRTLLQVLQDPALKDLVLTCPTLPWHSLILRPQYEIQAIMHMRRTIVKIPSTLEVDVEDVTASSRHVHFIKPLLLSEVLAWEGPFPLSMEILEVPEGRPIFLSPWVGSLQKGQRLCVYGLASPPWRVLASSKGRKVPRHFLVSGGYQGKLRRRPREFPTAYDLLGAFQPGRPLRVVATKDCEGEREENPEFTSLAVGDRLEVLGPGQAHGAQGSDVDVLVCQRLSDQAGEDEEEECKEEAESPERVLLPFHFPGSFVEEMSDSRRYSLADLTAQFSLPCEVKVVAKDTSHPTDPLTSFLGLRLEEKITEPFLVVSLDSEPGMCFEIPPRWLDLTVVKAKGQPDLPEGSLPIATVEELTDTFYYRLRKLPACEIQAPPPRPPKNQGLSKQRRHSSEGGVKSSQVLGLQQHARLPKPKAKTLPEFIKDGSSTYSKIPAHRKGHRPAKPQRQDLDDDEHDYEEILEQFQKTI
inactive: [1] -0.029 | [3] 0.069 | [4] 0.059 | [5] -0.007
active: [2] -0.315

TTC38 (UniProt Q5R3I4)
inactive: [1] 0.017 | [2] -0.044 | [3] -0.014 | [4] -0.022 | [5] 0.029

UBR1 (UniProt Q8IWV7)
inactive: [1] -0.04 | [3] 0.025 | [4] 0.008 | [5] -0.024
active: [2] -0.239

TMEM167B (UniProt Q9NRX6)
Sequence of UniProt Q9NRX6 (Q9NRX6 whole entry, looked up): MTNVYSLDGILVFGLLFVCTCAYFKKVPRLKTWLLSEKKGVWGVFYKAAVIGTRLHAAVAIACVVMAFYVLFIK
inactive: [1] 0.019 | [2] 0 | [3] 0.009 | [4] -0.033 | [5] 0.031

— the supplement of paper PMC10849652
